# Test results taken from PubChem BioAssay (NCI).
# Compounds without any hit were thinned out: in the full panel of roughly 83,000, 20% have a hit.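 Assay: single dose, 48 h. Readout: percent growth (0 = no net growth; negative = cell death). Active: <10.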 Unmarked numbers belong to inactive results. Calls of active or inactive are those of the source.
# Key:
# Assay in all cases: NCI-60 one-dose screen, 48 h (100 = growth as untreated, 0 = no growth, -100 = all killed)
# T-47D breast = conditions: 10 µM
# BT-549 breast = conditions: 10 µM unless noted
# MDA-MB-435 melanoma = conditions: 10 µM unless noted
# SW-620 colon = conditions: 10 µM unless noted
# MCF7 breast = conditions: 10 µM unless noted
# HCT-116 colon = conditions: 10 µM unless noted
# HCC-2998 colon = conditions: 10 µM unless noted
# KM12 colon = conditions: 10 µM unless noted
SMILES,growth (T-47D breast),growth (BT-549 breast),growth (MDA-MB-435 melanoma),growth (SW-620 colon),growth (MCF7 breast),growth (HCT-116 colon),growth (HCC-2998 colon),growth (KM12 colon)
COc1cccc(C2C3=C(COC3=O)N(CCO)c3cc4c(cc32)CCC4)c1 (stereo not drawn),77.7%,1.24% (active),-32.7% (active),18.8%,9.39% (active),-9.32% (active),-20.6% (active),-42.8% (active)
CN1CCN(c2ccc3nc(-c4ccc5nc(-c6ccc(C(F)(F)F)cc6)[nH]c5c4)[nH]c3c2)CC1,57.9%,84.6%,49.8%,1.32% (active),4.4% (active),21.1%,87.2%,49.7%
COc1cc(C2=NN(c3ccc(S(N)(=O)=O)cc3)C(c3ccc(Cl)cc3)C2)cc(OC)c1OC (stereo not drawn),20.4%,57.9%,29.2%,44.3%,25.2%,23.2%,45.9%,37.6%
COc1ccc(-n2ncc3c4nc(OC)c(S(=O)(=O)c5ccccc5)cc4ccc32)cc1,57%,53.1%,83.3%,90%,87.9%,59.7%,96.7%,90.2%
ONc1nc(NO)c2[nH]cnc2n1,53.5%,77.4%,75.7%,55%,90.2%,46.8%,121%,110%
COc1ccc(-c2nc3sc(C)nn3c2-c2nc3cc(C)c(C)cc3[nH]2)cc1,95.4%,96.5%,95.6%,98.5%,88.6%,97.5%,106%,103%
Cc1c(NCC(=O)Nc2nc3ccccc3[nH]2)c(=O)n(-c2ccccc2)n1C,97.8%,110%,103%,103%,89.4%,101%,114%,112%
Cc1nc2cc(Nc3nc(Nc4ccc(F)cc4)nc(-c4ccc(Cl)cc4)n3)ccc2n1Cc1ccccc1,30.7%,101%,66.2%,68.1%,42.4%,50.3%,81.6%,37.2%
Fc1ccccc1Nc1ccc2nnc(-c3ccncc3)n2n1,85.3%,101%,106%,106%,94.7%,99.5%,107%,112%
COc1cc(C(=O)/C=C/c2c(-c3cccs3)nc3sccn23)cc(OC)c1OC,-1.93% (active),5.79% (active),2.16% (active),8.66% (active),11%,-14.3% (active),-11.9% (active),-27.2% (active)
Cc1oc2c(c1C(=O)N1CC[C@@H](N)C1)C(=O)c1c(c(O)c3ccccc3c1O)C2=O,61.8%,79%,40.3%,3.53% (active),-1.04% (active),5.14% (active),12.3%,15.7%
CC1=CN2C(=NC3=C(CCCC/C3=C\c3ccccc3)C2c2ccccc2)S1 (stereo not drawn),91%,108%,99.6%,103%,94.6%,97.6%,103%,100%
O=[N+]([O-])c1cc2c(cc1Br)C1C(C3C2C(Cl)(Cl)C(Cl)=C(Cl)C3(Cl)Cl)C(Cl)(Cl)C(Cl)=C(Cl)C1(Cl)Cl (stereo not drawn),90.8%,93.1%,103%,115%,91.5%,89.7%,93.4%,106%
COC(=O)c1cc(-c2ccc(C)cc2)n(C(=O)CSc2nc3sc(C(N)=O)c(C)c3c(=O)n2Cc2ccccc2)n1,95.1%,96.1%,104%,105%,90.2%,92%,108%,100%
NS(=O)(=O)c1ccc(C(=O)N/N=C(\CS(=O)(=O)c2ccccc2)c2cc3cc(Br)ccc3o2)cc1,88.1%,101%,73%,94.6%,72.3%,90.5%,94.2%,85.6%
COc1ccc(-c2nc3sccn3c2/C=C/C(=O)c2cc(OC)c(OC)c(OC)c2)cc1OC,4.81% (active),0.662% (active),-30.5% (active),10.2%,4.93% (active),7.36% (active),40.3%,-15.2% (active)

SMILES,growth (T-47D breast),growth (BT-549 breast),growth (MDA-MB-435 melanoma),growth (SW-620 colon),growth (MCF7 breast),growth (HCT-116 colon),growth (HCC-2998 colon),growth (KM12 colon)
CN(C)C(=S)SCN1C(=O)c2ccc([N+](=O)[O-])cc2S1(=O)=O,102%,80.8%,101%,90.1%,97.4%,95.7%,102%,96.1%
O=C1/C(=C/c2ccc(Oc3ccccc3)cc2)N=C(c2ccccc2)N1CCc1cccs1,83.9%,74.9%,89.7%,80.1%,81.8%,57.1%,96.6%,97.6%
COC(=O)[C@H]1CCCN1C(=O)[C@H]1CCCN1C(=O)[C@@H](Cc1c[nH]c2ccccc12)NC(=S)Nc1cc(C(F)(F)F)cc(C(F)(F)F)c1,50.2%,91.9%,31.6%,64.2%,26.1%,39.5%,31.8%,37.2%
Cn1c2c(cc(S(=O)(=O)c3ccccc3)c1=O)CCc1c-2cnn1-c1cccc(Cl)c1,64.4%,92.4%,87.9%,110%,90.4%,88.2%,111%,101%
COc1ccc(-c2nc(Nc3ccc(F)cc3)nc(Nc3ccc4c(c3)nc(C)n4Cc3ccccc3)n2)cc1,11.5%,70.7%,34.1%,45.7%,22.6%,23.4%,45.5%,26%
O=C(Nc1nc2ccccc2[nH]1)C(=O)Nc1nc2ccccc2[nH]1,95.4%,108%,101%,102%,83.9%,103%,107%,101%
COC(=O)c1c2c(c(C)[n+]([O-])c1C)C(=O)C=C(NCc1ccc(F)c(Cl)c1)C2=O,-41.9% (active),-96.9% (active),-96.9% (active),-29.6% (active),-61.9% (active),-48.6% (active),-59.3% (active),-16.5% (active)
O=C1NC(=O)C2(CCCC2C(=O)O)N1 (stereo not drawn),106%,102%,105%,108%,96.2%,98.4%,100%,113%
CN1CCN(c2nc(-c3ccncc3)nc3sc4c(c23)CCCCCC4)CC1,90.9%,44.3%,77.7%,77.1%,60.6%,56.5%,37.4%,90.9%
FC(F)(F)c1cc(CNc2nc(Cl)ncc2Br)cc(C(F)(F)F)c1,82.1%,90%,45.9%,103%,93.3%,96.1%,97.8%,71.2%
CCOc1ccc(-c2cnnn2-c2nonc2-n2cccc2)cc1,49%,41.1%,-31.2% (active),21.7%,21.9%,6.67% (active),0.666% (active),8.62% (active)
COc1ccc(Cn2c(Br)c3c(c2-c2cc(OC)c(OC)c(OC)c2)CCc2sc(N)nc2-3)cc1,59.7%,44.2%,-40.1% (active),19%,10.1%,6.12% (active),12.4%,27.2%
COc1ccc2c(c1)c(=O)oc1c(C)c(OCC(C)=O)ccc12,104%,102%,89.4%,101%,101%,104%,98.1%,96.6%
Cc1cc(=O)c2c(C)ccc(C)c2[nH]1,96.1%,123%,104%,104%,93.5%,96.3%,91.2%,130%
COc1ccc(NC(=O)c2ccc3c(c2)nc(-c2ccc(Cl)cc2)n3-c2cc(C(C)(C)C)[nH]n2)cc1,74.5%,81.3%,88.9%,104%,83%,80.7%,112%,84%
